Reference: PubChem BioAssay AID618 (Sanford-Burnham Center for Chemical Genomics, 2007)
Among all 87,000 compounds or so, about 540 (0.62%) were called active. This is one part of a sample in which actives are shown more often than they occur. How the calls were made is not given here. Results with a measured potency or affinity are listed apart.

Assay: MT1-MMP gene expression reporter suppression – cell-based, luciferase reporter, luminescence (AID 618);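 further: actives suppress MT1-MMP promoter-driven transcription so potencies describe inhibitors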
Settings: MT1-MMP promoter luciferase reporter cells

| Compound | outcome |
| --- | --- |
| CCOC(=O)N1CCN(C(=O)CN(C2CCCCC2)S(=O)(=O)c2ccc(Cl)cc2)CC1 | inactive |
| Cc1ccc(-c2nc(NC(=O)CSc3nnc(C)s3)ns2)cc1 | inactive |
| CC1Cc2ccccc2N1c1nc(C2CC2)nc2c1nnn2Cc1ccccc1 (stereo not drawn) | inactive |
| CCC(C)OC(=O)c1[nH]c2c(c1C)C(=O)CC(c1ccc(N(C)C)cc1)C2 (stereo not drawn) | inactive |
| CCC(C)C(=O)N1CCc2cc(-c3csc(N)n3)ccc21 (stereo not drawn) | inactive |
| CCn1c(=O)cc(SCC(=O)Nc2ccccc2N2CCN(C)CC2)c2ccccc21 | inactive |
| COCCOC(=O)c1[nH]c2c(c1C)C(=O)CC(c1cc(OC)ccc1OC)C2 (stereo not drawn) | inactive |
| COc1cc(-c2nc(S(=O)(=O)c3ccc(C)cc3)c(N(C)C)o2)cc(OC)c1OC | inactive |
| COc1cc(Nc2cc(C)nc3ncnn23)cc(OC)c1OC | inactive |
| Cc1nc2ccc(-c3nc4ccccc4o3)cc2[nH]1 | inactive |
| Cc1ccc2oc(-c3ccc(NC(=O)CC(C)C)cc3)nc2c1 | inactive |
| c1ccc(-c2noc(-c3cccnc3)n2)nc1 | inactive |
| COc1ccc(-c2nc(-c3ccccc3)c(-c3cc([N+](=O)[O-])ccc3C)[nH]2)cc1O | inactive |
| COc1ccc(NC(=O)N2CCCC2C(=O)NCc2ccc(F)cc2)cc1 (stereo not drawn) | inactive |
| CCC(=O)N(Cc1ccc(S(N)(=O)=O)cc1)C1CC(=O)N(c2ccc(OC)cc2)C1=O (stereo not drawn) | inactive |
| CCOc1cc(/C=N/n2cnnc2)ccc1O | inactive |
| COc1ccc(-c2noc(CCC(=O)NCCCN3CCC(Cc4ccccc4)CC3)n2)cc1 | inactive |
| COc1ccc(NC(=O)N2c3ccccc3CC2C)cc1OC (stereo not drawn) | inactive |
| CCn1c(=NC(=O)CN2C(=O)CCC2=O)sc2c(C)cc(C)cc21 | inactive |
| Cc1ccc2oc(-c3cccc(NC(=O)C4CCCO4)c3)nc2c1 (stereo not drawn) | inactive |
| Cc1ccc(-c2csc(NC(=O)c3ccno3)n2)cc1 | inactive |
| Cc1nc(-c2ccc(NC(=O)c3cccs3)cc2)cs1 | active |
| CC(C)Cc1nnc(NC(=O)CCN2C(=O)c3ccccc3C2=O)s1 | inactive |
| Cc1oc2ccc(O)cc2c1C(=O)OC(C)C | inactive |

| Compound | outcome |
| --- | --- |
| O=C(Nc1cnc2ccccc2c1)c1cccnc1 | inactive |
| O=C(Nc1ccccc1)c1cc2ccccc2o1 | inactive |
| O=C(Nc1ccc(CN2CCOCC2)cc1)c1cc2ccccc2o1 | inactive |
| CCOc1ccccc1-c1nnc(SCC(=O)Nc2ccccc2)o1 | inactive |
| Cc1c(C(=O)OC2CCC(C)CC2)[nH]c2c1C(=O)CCC2 (stereo not drawn) | inactive |
| CCOC(=O)CNC(=O)CSc1ncnc2c1cnn2-c1ccc(Cl)cc1 | inactive |
| COc1ccccc1NC(=O)CC1C(=O)NCCN1C(=O)Nc1ccc(Cl)c(Cl)c1 (stereo not drawn) | inactive |
| Cc1ccc(-c2nc(N/N=C/c3cccnc3)c3ccccc3n2)cc1 | inactive |
| COc1ccc(Cl)cc1NS(=O)(=O)c1ccc(OC)c(OC)c1 | inactive |
| CCOC(=O)c1sc(Nc2ccccc2)nc1C | inactive |
| COc1ccc(OC)c(NC(=O)C2CCCN2C(=O)OCc2ccccc2)c1 (stereo not drawn) | inactive |
| Cc1cc(C(=O)COC(=O)c2n[nH]c3ccccc23)c(C)n1CC1CCCO1 (stereo not drawn) | inactive |
| CCN(CC)CCNC(=O)c1sc2nc(-c3ccccc3)cn2c1C | inactive |
| CN(C)S(=O)(=O)c1ccc(C(=O)OCC(=O)NC(=O)NCc2ccccc2)cc1 | inactive |
| CCOC(=O)c1c(C)sc2c1N(C(=O)CCl)c1cc(Cl)ccc1S2 | active |
| Cc1[nH]nc2c1C(C(C)C)C(C#N)=C(N)O2 (stereo not drawn) | inactive |
| OC(CCCCN1CCCCC1)c1ccccc1 (stereo not drawn) | inactive |
| CSc1nc2nc(C(F)(F)F)cc(-c3ccccc3)n2n1 | inactive |
| COc1cc(C)c(C(C)C)cc1S(=O)(=O)n1ccnc1 | inactive |
| O=c1/c(=C/c2ccc(O)cc2)sc2n1CCCN=2 | inactive |
| Cc1ccc(NC(=O)CS(=O)CC(=O)N(c2ccc(C)cc2)C(C)C(=O)NC2CCCCC2)cc1 (stereo not drawn) | inactive |
| CC1C=CC(C)C(C(=O)O)C1C(=O)O (stereo not drawn) | inactive |
| COc1ccc(CC(=O)Nc2cc(C)ccn2)cc1 | inactive |
| CCOC(=O)c1sc(NC(=O)c2cncc(Br)c2)nc1C | inactive |

| Compound | outcome |
| --- | --- |
| CCOCCOC(=O)c1[nH]c2c(c1C)C(=O)CC(c1ccc(N(C)C)cc1)C2 (stereo not drawn) | inactive |
| CC(=O)Nc1c(O)nc(SCC(=O)Nc2sc3c(c2C#N)CCCCCC3)[nH]c1=O | inactive |
| CCOc1ccc(C(=O)NCCCn2ccnc2)cc1 | inactive |
| CCN(CC)C(=O)C(C)N(C#N)c1nc(NC(C)C)nc(NC(C)C)n1 (stereo not drawn) | inactive |
| Cc1noc(C)c1CSc1nc2[nH]ncc2c(=O)n1-c1ccccc1 | active |
| COC(=O)c1ccc2c(c1)C(C)(C)C(/C=C/c1ccc(OC)c(OC)c1OC)=[N+]2C | active |
| Nc1ccc2nc(-c3ccc(N)c(Cl)c3)[nH]c2c1 | inactive |
| COC(=O)C1=C(C)N(CCCC(=O)O)C(=O)NC1c1ccccc1Cl (stereo not drawn) | inactive |
| FC(F)(F)c1cc(-c2ccco2)nc(-n2nnc3ccccc32)n1 | inactive |
| COc1ccc(-c2c(C)n([O-])c(C)c(C)[n+]2=O)cc1 | inactive |
| O=C(c1ccc(S(=O)(=O)Nc2ccccc2)cc1)N1CCOCC1 | inactive |
| CCCCCOc1ccc(C(=O)C(c2ccccc2)N2CCOCC2)cc1 (stereo not drawn) | inactive |
| CCSc1nnc(-c2ccc(Cl)cc2Cl)o1 | inactive |
| Nc1ccc2oc(-c3cccc4ccccc34)nc2c1 | inactive |
| c1c2c(cc3sc(N4CCOCC4)nc13)OCCO2 | active |
| O=C1CC(c2ccccc2)n2nc(NC(=O)c3cccs3)nc2N1 (stereo not drawn) | inactive |
| CN1CCN(CCCN2c3ccccc3Sc3ccc(Cl)cc32)CC1 | inactive |
| FC(F)Sc1ccc(N=C2NN=C(c3ccc4c(c3)OCCO4)CS2)cc1 | inactive |
| CNc1cc([N+](=O)[O-])ccc1N/C=C/C(=O)c1cccs1 | inactive |
| O=C(Nc1ccc(-c2nc3ccccc3[nH]2)cc1)C1CCCO1 (stereo not drawn) | active |
| CC(=O)N1CCN(CCN=CC2=C(O)CC(c3ccc(Cl)cc3)CC2=O)CC1 (stereo not drawn) | inactive |
| Cc1ccc(S(=O)(=O)NCCC(=O)Nc2nnc(C)s2)cc1 | inactive |
| CCOc1ccc(-c2cc(CCCC(=O)NCCc3ccccc3)no2)cc1 | inactive |
| O=C1CCCC2=C1C(Cc1ccccc1)C1=C(CCCC1=O)O2 | inactive |

| Compound | outcome |
| --- | --- |
| COc1cc(C(=O)NCCC2=CCCCC2)cc(OC)c1OC | inactive |
| COC(=O)Cn1c(C)c(C#N)c2ccccc21 | inactive |
| O=C(NCc1cccnc1)C1CCN(S(=O)(=O)N2CCC3(CC2)OCCO3)CC1 | inactive |
| CCCC(C)NC(=O)C1CCN(S(=O)(=O)c2ccccc2)CC1 (stereo not drawn) | inactive |
| Cc1ccc(C(=O)Nc2cccc(C(=O)O)c2)cc1S(=O)(=O)N1CCOCC1 | inactive |
| O=C(Nc1cc(C(F)(F)F)ccc1N1CCCCC1)c1ccco1 | inactive |
| O=C(NCc1ccc(F)cc1)C1CCC(=O)N1CCc1ccccc1 (stereo not drawn) | inactive |
| Cc1cc(/C=N/n2cnnc2)c(C)n1-c1ccc(OCc2ccccc2F)cc1 | inactive |
| Fc1ccc(-c2nnc(-c3ccc(Cl)cc3)o2)cc1 | inactive |
| Cc1cc(C)n(-c2nnc(C)n2/N=C/c2cc(Br)ccc2OCc2ccccc2)n1 | inactive |
| CC(=O)c1ccc(NS(=O)(=O)c2ccc(CC(C)C)cc2)cc1 | inactive |
| CNc1nnc(-c2ccncc2)s1 | inactive |
| O=C(O)C1=C(C(=O)N2CCN(C(=O)c3ccco3)CC2)CCCC1 | inactive |
| CCOC(=O)CSC1=C(C#N)C(c2ccccc2OC)CC(=O)N1 (stereo not drawn) | inactive |
| Cc1nc(CC(=O)c2c(C)cc(O)cc2O)cs1 | inactive |
| COc1ccc(S(=O)(=O)n2nc(-c3cc(OC)c(OC)c(OC)c3)cc2N)cc1OC | inactive |
| COCCn1c(=S)[nH]c2cc(C(=O)NCC3CCCO3)ccc2c1=O (stereo not drawn) | inactive |
| Cc1oc2c(c1C(=O)c1ccccc1)C(=O)C(=O)c1ccccc1-2 | active |
| COc1cc(C(=O)N2CCN(c3cc(Cl)ccc3Cl)CC2)cc(OC)c1OC | active |
| CCOC(=O)N1CCN(C(=O)c2ccc(CS(=O)(=O)c3ccc(OC)cc3)o2)CC1 | inactive |
| O=S(=O)(N1CCOCC1)n1nnc2ccccc21 | inactive |
| CCOc1cc(-c2nnc(-c3ccco3)o2)cc(OCC)c1OCC | inactive |
| COc1ccc(C2C(C#N)=C(C)NC3=C2C(=O)c2ccccc23)cc1 (stereo not drawn) | inactive |
| OCCN1CCN(Cc2cc(Cl)c3cccnc3c2O)CC1 | inactive |

| Compound | outcome |
| --- | --- |
| CCCN(CCC)S(=O)(=O)c1ccc(NS(=O)(=O)c2ccc(F)cc2)cc1 | inactive |
| COc1ccccc1NC(=O)N1CCN(c2ccc3nncn3n2)CC1 | inactive |
| O=C(NCc1ccc2c(c1)OCO2)c1ccccn1 | inactive |
| COc1cccc(-c2noc(-c3cccnc3)n2)c1 | inactive |
| Cc1ccc(S(=O)(=O)N2CCN(C(=O)N3CCOCC3)C2c2ccc(N(C)C)cc2)cc1 (stereo not drawn) | inactive |
| O=C(NCc1ccc2c(c1)OCO2)C1(S(=O)(=O)c2ccccc2)CC1 | inactive |
| O=C(NCC1CCCCC1)C1CCN(C(=O)NC2CCCCC2)CC1 | inactive |
| CCOC(=O)N1CCN(C(=O)c2ccccc2Oc2ccccc2)CC1 | inactive |
| COc1ccc(Cl)cc1S(=O)(=O)N1CCN(C(=O)c2cc(OC)c(OC)c(OC)c2)CC1 | inactive |
| COc1ccc(OC)c(-n2c(-c3ccccc3)n[nH]c2=S)c1 | inactive |
| O=C(Nn1cnnc1)c1cc(-c2ccccn2)nc2ccccc12 | inactive |
| Cc1c(C(=O)OC2CCCCC2)[nH]c2c1C(=O)CC(C)(C)C2 | inactive |
| C=CCc1cccc(/C=N/n2c(C)nnc2C)c1O | inactive |
| COC(=O)CSc1nnc2n1C(C)(C)Cc1ccccc1-2 | inactive |
| N#Cc1nn(-c2ccccc2)nc1N1CCCCC1 | inactive |
| CS(=O)(=O)c1ccc2nc(NC(=O)c3cccs3)sc2c1 | active |
| Cc1ccc(-n2nc3c(c2NC(=O)c2c(-c4ccccc4Cl)noc2C)CS(=O)(=O)C3)c(C)c1 | inactive |
| O=c1c(Cl)c(NCCCO)cnn1-c1nc2ccccc2[nH]1 | inactive |
| O=C(c1cc(-c2ccc(Cl)cc2Cl)on1)N1CCN(C(=O)c2ccco2)CC1 | inactive |
| Cc1nnc(NCCc2ccccc2)[nH]c1=O | inactive |
| COc1ccc(N(C)S(=O)(=O)c2ccc3c(c2)oc(=O)n3C)cc1 | inactive |
| CC(=O)N(Cc1ccc(F)cc1)C1=C(NCc2ccccc2)C(=O)c2ccccc2C1=O | active |
